This is a sample that favours compounds with a hit; in the whole collection about 8.3% have one here.
VP16 counter: counter-screen for ROR gamma inhibitors: Gal4-VP16 reporter; Drosophila S2 Gal4-VP16 UAS-luciferase, luminescence, 20 h; Potency, µM (series often up to 53.6 µM), actives largely listed as inhibitors; hit rate 3.5% among 310,000; AID 2546;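 further: Gal4-VP16 expression switched on by copper sulfate through the metallothionein promoter; nearly all actives have a fitted effect of over 50% in size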
MCF10A rereplic: DNA re-replication induction in MCF 10a cells | MCF 10A DNA re-replication, Hoechst nuclear intensity, 48 h | Potency, µM (titrated, usually from 46.1 µM), hits mostly activators | hit rate 2.9% among 350,000; further: nearly all actives have a fitted effect of over 50% in size
Chronic BCR inh: chronic active BCR signaling inhibition; ABC-DLBCL IkBa-CBG/CBR reporter, luminescence ratio, 4 h; Potency, µM (titrated, usually from 46.1 µM), actives largely listed as inhibitors; hit rate 0.05% among 340,000; active means well fitted inhibition curve with a large enough effect in the signal ratio, with a control signal flat, not every such curve was filed as active; inconclusive means small, poorly fitted or top-dose-only effect, or effect the other way, or a change in a side signal; the % refers to the signal ratio
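TMD8 ABC-DLBCL cells carrying doxycycline-inducible green luciferase fused to IkappaBalpha plus unfused red luciferase were exposed to compounds (up to 46 uM) for 4 hrs at 37C. Activity came from the overlap-corrected green/red luminescence ratio.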
SW480 rerep: induces DNA re-replication in SW480 colon adenocarcinoma cells. AID 624297. Potency, µM (top dose mostly 46.1 µM), most hits filed as activators. SW480 DNA re-replication, Hoechst DNA content imaging, 48 h. hit rate 1.8% among 340,000; further: nearly all actives have a fitted effect of over 55% in size
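Cells (250 per well) received 23 nL compound or DMSO by pin tool and were kept 48 hr at 37 C, 5% CO2. Nuclei were then stained with Hoechst for 40 min and scanned for DNA content.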
Giardia killer: kills Giardia lamblia | Giardia lamblia trophozoite viability | activity change, % at 7.66 µM, hits read low | hit rate 0.15% among 340,000 | AID 540267; in the data active means activity change below about -80%; inconclusive means between about -30% and that limit;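 further: parasites exposed to compound for two days anaerobically before the ATP read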
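Each well holds 100 Giardia trophozoites and compound. After two days (48 hrs) at 37 deg C in anaerobic conditions, ATP is quantified by luminescence.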
RORg inh: blocks mouse ROR gamma transcriptional activity | Drosophila S2 Gal4-RORgamma UAS-luciferase reporter, 20 h | Potency, µM (highest dose often 53.6 µM), hits mostly inhibitors | hit rate 5.4% among 310,000; further: nearly all actives have a fitted effect of over 60% in size
Target sequence (P51450 whole entry, looked up, the tested form may be a part): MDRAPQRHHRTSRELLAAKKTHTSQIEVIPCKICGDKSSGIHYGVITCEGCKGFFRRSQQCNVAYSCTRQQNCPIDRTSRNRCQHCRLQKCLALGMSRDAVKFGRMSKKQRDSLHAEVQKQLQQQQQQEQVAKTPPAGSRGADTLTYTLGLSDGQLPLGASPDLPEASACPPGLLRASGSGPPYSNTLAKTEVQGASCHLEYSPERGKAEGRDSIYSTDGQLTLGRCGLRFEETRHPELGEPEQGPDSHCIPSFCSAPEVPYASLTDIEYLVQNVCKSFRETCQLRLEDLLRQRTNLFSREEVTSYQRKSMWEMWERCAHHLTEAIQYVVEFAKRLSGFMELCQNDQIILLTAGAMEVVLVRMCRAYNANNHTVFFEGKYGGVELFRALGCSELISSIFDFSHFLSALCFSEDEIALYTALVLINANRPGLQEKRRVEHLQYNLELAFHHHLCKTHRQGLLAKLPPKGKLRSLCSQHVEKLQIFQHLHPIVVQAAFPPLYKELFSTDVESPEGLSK
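Using a luciferase readout, inhibitors were identified by reduced reporter activity in Drosophila cells coexpressing a copper-inducible Gal4–ROR gamma fusion and UAS-driven Photinus luciferase, incubated 20 hr after 700 uM copper sulfate.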
A number is an active result; i = inactive; ? = inconclusive; nt = not tested or not shown; [ ] = remark or other dose. Unless noted, the call rests on the fitted dose curve; in most records, active means well fitted curve in the direction sought with a large enough effect; inconclusive means small, poorly fitted or top-dose-only effect, or another doubt; inactive means no such curve, though single readings can be large; an effect the other way counts as inactive or inconclusive.

SMILES | VP16 counter | MCF10A rereplic | Chronic BCR inh | SW480 rerep | Giardia killer | RORg inh
CC1=NNC(=O)/C1=C\c1cn(-c2ccccc2)nc1-c1ccc(Cl)cc1 | 3.2µM | 3.7µM | ? | 12µM | i | 5µM
CCCCCCCCC(=O)N/N=C(\C)c1ccco1 | i | i | i | i | i | ?
N#C/C(=C(/O)CSc1nnc(Cc2cccs2)n1C1CCCCC1)c1nc2ccccc2[nH]1 | i | ? | ? | 18µM | i | i
O=C(Oc1cccc2cccnc12)c1ccc(N2C(=O)C3C4CCC(C4)C3C2=O)cc1 (configuration not stated) | 5.01µM | 14.6µM | ? | 18.4µM | i | 2.82µM
S=C(N/N=C/c1cccc2ccccc12)Nc1cccc(Cl)c1 | 7.9µM | ? | i | ? | i | 0.45µM
O=C(Nc1nc2c(s1)CCCC2)c1ccc(S(=O)(=O)N2CCCc3ccccc32)cc1 | ? | ? | i | i | i | 11µM
O=C(NC(=S)Nc1cccnc1Cl)c1ccco1 | i | i | ? | i | ? | ?
CC(C)(C)OC(=O)NCCCCCNC(=O)c1ncn(Cc2ccccc2)c1C(=O)NCCCCCNC(=O)OC(C)(C)C | nt | i | i | i | i | nt
CC(NC(=O)/C(C#N)=C/c1ccc(N2CCOCC2)cc1)c1ccccc1 (configuration not stated) | ? | 21µM | ? | ? | i | i
CCOc1cc(-c2nc(C)c(C(C)=O)n2O)ccc1OCC(=O)Nc1ccccc1 | i | i | i | i[1.84 µM] | i | ?
Cc1cc(C(=O)COc2ccccc2C(N)=O)c(C)n1C1CC1 | i | 0.58µM | ? | i | i | i
CC(=O)Nc1ccc(-c2csc(NC(=O)c3ccc(C)o3)n2)cc1 | i | i | i | i | i | i
O=C(COC(=O)CCc1ccccc1)Nc1ccc(F)cc1Cl | i | i | i | i | i | i
COc1cc2c(cc1NC(=S)NC(=O)c1c(OC)cccc1OC)oc1ccccc12 | ? | i | ? | i | i | 3.5µM
O=C(c1cc2cc(F)ccc2[nH]1)N1CCC(Cc2ccccc2)CC1 | i | 8.2µM | ? | i | i | i
CC(=O)NC(c1ccco1)c1ccc2cccnc2c1O (configuration not stated) | 11.2µM | ? | ? | 3.26µM | i | 3.55µM
S=C(NCc1cccs1)Nc1ccccc1Cl | 14µM | i | i | i | i | 13µM
COC(=O)C1=NN(C(=O)c2ccccc2)C(C)(O)C1 (configuration not stated) | i | i | i | i | i | i
O=C(N/N=C/c1c[nH]c2ccccc12)c1ccc(Br)cc1 | ? | i | i | i | i | ?
O=C(NCCCn1ccnc1)c1ccc(-c2cccc(Cl)c2Cl)o1 | nt | ? | i | i | i | nt
O=C(NC(=S)N1CCN(c2ccc([N+](=O)[O-])cc2Cl)CC1)c1ccco1 | 0.032µM | i | i | i | i | 0.02µM
S=C(Nc1ccccc1)N1CCn2c1nc1ccccc12 | 5.01µM | i | i | ? | i | 0.562µM
COc1cc(-c2ccc3oc(-c4ccsc4)c(C#CC4(O)CCCCC4)c3c2)cc(OC)c1OC | nt | 18µM | nt | ? | i | nt
NC(=O)SCC(=O)Nc1cccc(Cl)c1 | ? | i | i | i[9.22 µM] | i | 10µM
c1ccc(CNc2ncnc3ccccc23)cc1 | 11µM | i | ? | i | ? | i
SMILES | VP16 counter | MCF10A rereplic | Chronic BCR inh | SW480 rerep | Giardia killer | RORg inh
CC(C)C(=O)N1CCN(c2ccc(NC(=O)c3ccc([N+](=O)[O-])o3)cc2Cl)CC1 | i[10 µM] | ? | ? | i | -88 | ?
COC(=O)c1cn(C(=O)c2ccccc2Cl)c2ccccc12 | i | ? | ? | i | i | i
Cc1nnc(N(Cc2ccco2)C(=O)c2cccc(C#N)c2)s1 | i | i | ? | ? | i | 12.6µM
CC12CCC(C/C1=N\N=C1\NC(=O)/C(=C\c3ccc(Cl)cc3)S1)C2(C)C (configuration not stated) | 10µM | 5.17µM | i | ? | i | ?
CC(CC(=O)OCC(=O)NCc1ccc(Cl)cc1)c1ccccc1 (configuration not stated) | nt | i | i | i | i | nt
O=c1oc2cc(O)ccc2cc1-c1nc(-c2ccc(Cl)c(Cl)c2)cs1 | nt | nt | i | nt | nt | nt
CCOC(=O)c1cnn(-c2nc(C)nc3sc4c(c23)CCC4)c1N | i | nt | i | nt | nt | i[10 µM]
Cc1cccc(C(=O)OCC(=O)N(C)C(c2ccccc2)c2ccccc2)c1[N+](=O)[O-] | nt | i | ? | i | i | nt
CC(C)CN1C(=O)c2ccc(C(=O)NCc3ccccn3)cc2C1=O | i | i | i | ? | i | i
CCN1C(=O)N[C@@H](c2ccco2)C(C(C)=O)=C1C | nt | ? | nt | i | i | nt
COc1ccc(NC(=O)COc2ccc(/C=C/c3cccc[n+]3C)cc2OC)cc1 | i | i | i | i | i | i
Oc1ccc(Br)cc1-c1ccnn1-c1ccccc1 | i | 7.3µM | ? | ? | i | i
O=C(NCC1CCCO1)c1ccc(COc2ccccc2)o1 (configuration not stated) | nt | i | ? | i | i | nt
O=c1[nH]c(Nc2ccccc2)cc2ccccc12 | i | 13µM | ? | i | i | i
Cc1ccc(S(=O)(=O)c2c(C)cc(C)nc2Cl)c(C)c1 | i[0.365 µM] | i | i | i | i | i
CCOc1ccc(N(CC(=O)NCC2CCCO2)C(=O)CCC(=O)Nc2nccs2)cc1 (configuration not stated) | i | i | i | i | i | i
CCN(CC(=O)NCc1ccc(Cl)cc1)C(=O)CSCC(=O)Nc1ccc(OC)cc1 | nt | i | i | i | i | nt
Brc1cc2c(cc1/C=N/Nc1nc(N3CCCC3)nc(N3CCOCC3)n1)OCO2 | i | i | i | i | i | i
COc1cccc(-c2cc(=O)c3cc(NC(=O)c4ccc(Cl)cc4)ccc3[nH]2)c1 | i | ? | i | ? | i | i
CC(NC(=O)c1ccc(N2CCCC2)c([N+](=O)[O-])c1)c1ccc(S(N)(=O)=O)cc1 (configuration not stated) | i | i | ? | i | i | i
CC(=O)Nc1ccc(C)c(NC(=S)Nc2ccc(F)cc2)c1 | i | i | ? | i | i | i
CCn1c(-c2cc(-c3cccc(OC)c3)nc3ccccc23)n[nH]c1=S | ? | i | ? | i | i | 5µM

Assay outcomes from PubChem.
